What was measured:
Assay in all cases: growth AUC relative to DMSO control (median of replicates) (fraction); higher = more growth (less inhibition), active = hit call of the paper
Conditions in all cases: 20 µM; 24 h;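 active = AUC reduced over 20% with Padj below 0.05 in at least 2 of 3 replicates; inactive = otherwise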
[1] = tested on: Akkermansia muciniphila
How it was run: (§1)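 Starting at OD600 0.05, gut bacterial monocultures in mGAM were grown anaerobically at 37 °C with 20 µM compound (1% DMSO) under pierced gas-permeable seals. OD600 was read every hour for 24 h, and the lowest OD of each curve was set to 0. Area under the growth curve was normalised to the plate median of solvent-only wells, or to row and column medians on the industrial chemical plate, and the median of three biological replicates grown on separate days is given.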

[2] = tested on: Bacteroides caccae
How it was run: as §1

[3] = tested on: Bacteroides clarus
How it was run: as §1

[4] = tested on: Bacteroides dorei
How it was run: as §1

[5] = tested on: Bacteroides stercoris
How it was run: as §1

[6] = tested on: Bacteroides thetaiotaomicron
How it was run: as §1

[7] = tested on: Bacteroides uniformis
How it was run: as §1

[8] = tested on: Bifidobacterium longum subsp. longum
How it was run: as §1

[9] = tested on: Clostridium difficile
How it was run: as §1

[10] = tested on: Collinsella aerofaciens
How it was run: as §1

[11] = tested on: Coprococcus comes
How it was run: as §1

[12] = tested on: Escherichia coli ED1a
How it was run: as §1

[13] = tested on: Escherichia coli IAI1
How it was run: as §1

[14] = tested on: Eubacterium rectale
How it was run: as §1

[15] = tested on: Fusobacterium nucleatum subsp. animalis
How it was run: as §1

[16] = tested on: Lactobacillus gasseri
How it was run: as §1

[17] = tested on: Lactobacillus paracasei
How it was run: as §1

[18] = tested on: Odoribacter splanchnicus
How it was run: as §1

[19] = tested on: Parabacteroides distasonis
How it was run: as §1

[20] = tested on: Parabacteroides merdae
How it was run: as §1

Measured: growth AUC

CCCSP(=O)(OCC)Oc1ccc(Br)cc1Cl (stereo not given)
inactive: [1] 0.944 | [2] 0.864 | [3] 0.95 | [4] 0.985 | [5] 1.17 | [6] 0.901 | [7] 0.881 | [8] 1.06 | [9] 1.03 | [10] 0.972 | [11] 1.01 | [12] 1.01 | [13] 1.04 | [14] 0.993 | [15] 1.11 | [16] 0.976 | [17] 1.1 | [18] 1.04 | [19] 0.871 | [20] 0.994

Clc1ccc(C(c2ccc(Cl)cc2)C(Cl)(Cl)Cl)cc1
active: [3] 0.763 | [5] 0.127 | [7] 0.798 | [19] 0.258 | [20] 0.69
inactive: [1] 1.1 | [2] 0.934 | [4] 0.955 | [6] 0.866 | [8] 0.886 | [9] 0.943 | [10] 0.869 | [11] 0.964 | [12] 0.963 | [13] 0.979 | [14] 0.878 | [15] 0.916 | [16] 0.487 | [17] 0.908 | [18] 0.709

COc1ccc(/C(=C/C(=O)N2CCOCC2)c2ccc(F)cc2)cc1OC
inactive: [1] 0.998 | [2] 1.05 | [3] 0.959 | [4] 0.953 | [5] 0.921 | [6] 0.997 | [7] 0.984 | [8] 0.958 | [9] 1 | [10] 0.952 | [11] 1.02 | [12] 0.974 | [13] 1.01 | [14] 0.966 | [15] 0.955 | [16] 0.971 | [17] 0.976 | [18] 1.06 | [19] 1.01 | [20] 1.02

Nc1cc(Cl)ccc1Cl
inactive: [1] 1.03 | [2] 0.993 | [3] 1.05 | [4] 1.04 | [5] 1.25 | [6] 1.03 | [7] 1.03 | [8] 0.992 | [9] 1 | [10] 1.01 | [11] 1 | [12] 1 | [13] 1.01 | [14] 0.989 | [15] 1.07 | [16] 1.04 | [17] 0.958 | [18] 1 | [19] 1.02 | [20] 1.04

Cc1cc(C(C#N)c2ccc(Cl)cc2)c(Cl)cc1NC(=O)c1cc(I)cc(I)c1O (stereo not given)
inactive: [1] 0.866 | [12] 0.958 | [13] 0.953
active: [2] 0.184 | [3] 0.0125 | [4] 0.0106 | [5] 0.00703 | [6] 0.0104 | [7] 0.0176 | [8] 0.121 | [9] 0.00624 | [10] 0.0767 | [11] 0.275 | [14] 0.072 | [15] 0.702 | [16] 0.0202 | [17] 0.0904 | [18] 0.017 | [19] 0.0201 | [20] 0.00673

Nc1c(Cl)c(Cl)c(Cl)c(Cl)c1Cl
inactive: [1] 0.856 | [2] 0.897 | [3] 0.935 | [4] 0.956 | [5] 0.945 | [6] 0.968 | [7] 0.981 | [8] 0.949 | [9] 0.988 | [10] 1 | [11] 0.958 | [12] 0.986 | [13] 0.95 | [14] 1.01 | [15] 0.983 | [16] 0.972 | [17] 0.869 | [18] 0.993 | [19] 1.04 | [20] 0.971

CON(C)C(=O)Nc1ccc(Br)cc1
inactive: [1] 0.941 | [2] 1.01 | [3] 0.988 | [4] 0.992 | [5] 1.16 | [6] 1.02 | [7] 0.993 | [8] 1.18 | [9] 0.952 | [10] 1.1 | [11] 1.05 | [12] 1.02 | [13] 1 | [14] 1.02 | [15] 1.07 | [16] 1.15 | [17] 1.02 | [18] 1.01 | [19] 0.983 | [20] 1.01
